Values joined by “and” are separate entries in the source; they are usually repeats but may differ in a detail not shown here. Equal entries are not always repeated. About 83,000 compounds went through this panel and 20% of them were active in at least one assay; those are over-represented in the sample as a whole.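 Negative percent growth values reflect cell death: -40 means 40% of the cells present at the start died, and -100 means all died.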 Active and inactive are the calls of the source. The calls were made as follows: active = growth percent below 10; inactive = the rest.
test system: MDA-MB-468 breast; assay: NCI-60 one-dose screen, 48 h (100 = growth as untreated, 0 = no growth, -100 = all killed); details: 10 µM unless noted

Compound | growth
COc1cc(NCC(O)CN(CC(C)C)C2CCCC2)c2ncccc2c1 (stereo not given) | -13.4% (active)
O=C(N/N=C/C=C\c1ccccc1)C(=O)N/N=C/C=C/c1ccccc1 | 105% (inactive)
CCCCn1c(=O)c2c(nc3n2CCCN3CCc2ccc(OCC(=O)NCCN(CC)CC)cc2)n(CCCC)c1=O | 43.7% (inactive)
CC(C)c1ccc(C(=O)OC(=O)c2ccc(C(C)C)cc2)cc1 | 110% (inactive)
CN(C)CCCC1(c2ccc(F)cc2)OCc2cc(-c3ccc(C(F)(F)F)nc3)ccc21 (stereo not given) | 73.3% (inactive)
C1=CN2CC(c3ccccc3)=NNC2c2ccccc21 (stereo not given) | 82.5% (inactive)
CN1CCN(c2ccc(Nc3nc(NCCCNS(=O)(=O)c4ccc(C(F)(F)F)cc4)c4sccc4n3)cc2)CC1 | -80.9% (active)
Cc1ccc(S(=O)(=O)c2nc(-c3ccccc3)oc2S(C)=O)cc1 (stereo not given) | -59% (active)
COc1cc2c(cc1OC)N(CCO)C1=C(C(=O)OC1)C2c1ccc(Cl)c(Cl)c1 (stereo not given) | 112% (inactive)
CCOC(=O)Cc1cnn(C)c1NC(=O)c1ccc(Cl)cc1NC(C)=O | 89.9% (inactive)
CCOC(=O)c1cn2ncnc(Oc3ccc(NC(=O)NCCN(C)C)c(Cl)c3)c2c1C | 67.4% (inactive)
COc1ccc(C(=O)COC(=O)[C@H](C[Se][Se]C[C@H](NC(=O)c2ccc(Br)cc2F)C(=O)OCC(=O)c2ccc(OC)cc2)NC(=O)c2ccc(Br)cc2F)cc1 | -51.3% (active)
C=CCOc1ccc2c(c1)CC[C@@H]1[C@@H]2CC[C@@]2(C)[C@H]1CC[C@]2(C)O | 81.2% (inactive)
COc1cc(/C=C/C(=O)/C=C/c2cc(OC)c3c(c2OC)OCO3)c(OC)c2c1OCO2 | 23.1% (inactive)
[2H]C([2H])([2H])Oc1c(F)cccc1/C=C/C(=O)/C=C(O)/C=C/c1cccc(F)c1OC([2H])([2H])[2H] | 98.3% (inactive)
COc1cc(N=Cc2sc(Nc3nccs3)nc2O)cc(OC)c1OC | 84.8% (inactive)
O=C(Cn1nnc2ccccc21)Nc1ccc(-c2nc3ccccc3s2)cc1 | -23.8% (active)
N#CC1=C(N)Oc2c(c(=O)[nH]c3ccc(Cl)cc23)C12C(=O)c1ccccc1C2=O | 96.6% (inactive)
COc1ccc2c(c1)C/C(=C\c1cc(-c3ccc4c(c3)OCO4)n[nH]1)C2=O | 37.8% (inactive)
CN(C)c1ccc(/C=C/c2nccc3ccccc23)cc1 | -1.08% (active)

Compound | growth
NCCn1cc(-c2nc(-c3c[nH]c4ncccc34)cs2)c2cc(Br)ccc21 | 66% (inactive)
COCCn1cc(-c2nc(-c3cc4cccnc4n3C)cs2)c2cc(OC)ccc21 | -28% (active)
O=c1[nH]c(=O)c2cc(Cl)cc(Cl)c2[nH]1 | 112% (inactive)
COc1ccc(C)cc1NC(=O)SC(C)C | 91.9% [100 µM] (inactive)
O=C(NNc1nc2cc(F)c(F)cc2n2cccc12)c1cnccn1 | 17.5% (inactive)
CCOC(=O)CSc1nc2sc3c(c2c(=O)n1-c1ccc([N+](=O)[O-])cc1)CCCCC3 | 56.6% (inactive)
CCCCCCN(CCCCCC)CCCNc1nccc2ccccc12 | -6.34% (active)
COc1ccc(-c2n[nH]nc2-c2cc(OC)c3c(c2)OCO3)cc1 | 38.6% (inactive)
O=c1c2ccccc2n2cnc3ccc(Cl)c1c32 | 79.1% (inactive)
NCCNc1nc2ccccc2c2c(=O)c3cc(F)ccc3sc12 | 67.2% (inactive)
O=C(Nc1ccc(Nc2ccncc2)cc1)c1ccc(Nc2ccnc3ccc([N+](=O)[O-])cc23)cc1[N+](=O)[O-] | 21.7% (inactive)
COc1cc2nc(Cl)nc(NCCO)c2cc1OC | 99.2% (inactive)
O=S(=O)(Nc1ccc(Cl)c(F)c1)c1ccc(-c2cnc(C3CC3)o2)cc1 | -25.4% (active)
CN(C)c1ccc(/C=C\C(=O)c2ccccc2)cc1 | 84.8% (inactive) and 88.3% (inactive) and 83.9% (inactive)
NS(=O)(=O)c1ccc(Nc2nc(N/N=C/C=C/c3ccccc3)nc(Nc3ccccc3)n2)cc1 | 15.6% (inactive)
O=C(Nc1ccc(-n2cc(-c3ccncc3)c(-c3ccc(O)c(Cl)c3)n2)cc1)c1cc(Cl)cc(Cl)c1 | 50.6% (inactive)
C=CCOc1cccc(/C=C2\SC(=S)N(C3CC(=O)N(c4ccc(Br)cc4)C3=O)C2=O)c1 (stereo not given) | 111% (inactive)
O=C(Cc1ccc(/C=C/C(=O)c2ncc[nH]2)cc1)Nc1ccccc1 | 22.2% (inactive)
O=C(NCCc1ccccc1)Nc1ccc2cc3ccc(NC(=O)NCCc4ccccc4)cc3nc2c1 | -5.36% (active)
CN(C)c1ccc(/C=C/c2cc[n+](C)c(/C=C/c3ccc(N(C)C)cc3)c2)cc1 | -12.7% (active)

Source: PubChem BioAssay (NCI)
